# Screening results: PubChem, National Center for Advancing Translational Sciences (NCATS)
# TGFb SMAD3 inh – qHTS for Inhibitors of TGF-b | 1.2% of 410,000 active | Potency, µM (series often up to 46.1 µM), actives largely listed as inhibitors | HepG2 CAGA-GFP TGF-b/SMAD3 reporter, GFP fluorescence, 18 h; TGF-beta stimulated, 500 pg/mL final; also: nearly all actives have a fitted effect of over 65% in size
#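 HEPG2 CAGA-GFP reporter cells (1000/well, DMEM with 1% FBS) received compounds, then recombinant TGF-beta at 500 pg/mL final for 18 hours at 37 degrees C. Per-cell GFP summed per well was normalised to unstimulated and stimulated DMSO controls before curve fitting.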
# HepG2 viability – qHTS for Inhibitors of TGF-b: Cytotox Counterscreen; HepG2 CAGA-GFP viability, ATP luminescence, 18 h; 0.76% of 410,000 active; Potency, µM (doses to about 46.1 µM), usual class: cytotoxic
#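 CellTiter-Glo luminescence gave cytotoxicity after 18 hours at 37 degrees C. The cells were HepG2 CAGA-GFP in 1% FBS DMEM, stimulated with 500 pg/mL TGF-beta after compound addition. %Activity was normalised to no-cell wells (complete cell-killing) and DMSO (no toxicity), and curves were fitted and classified.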
# IL-1B inflam inh – qHTS for Inhibitors of Inflammasome Signaling: IL-1-beta AlphaLISA Primary Screen; THP-1 LPS/ATP IL-1B secretion, AlphaLISA, 16 h; hits give low values; activity change, % at 57.5 µM; 4.7% of 360,000 active; AID 743279, 2014; in the data active = activity change below about -50%; inconclusive = mostly about -30% to -49%
#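 Secreted IL-1B measured by AlphaLISA bead assay after 16 h compound exposure of THP-1 cells; compounds (final up to 57.5 uM) added 1 h before LPS (250 ng/mL) and ATP (1.25 mM) stimulation; lower signal means less secretion.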
# HT1080NT lethal – qHTS for induction of synthetic lethality in tumor cells producing 2HG: qHTS for the HT-1080-NT fibrosarcoma cell line | HT-1080-NT fibrosarcoma viability, CellTiter-Glo ATP luminescence, 48 h | Potency, µM (doses to about 46.1 µM), usual class: cytotoxic | 1.6% of 360,000 active | AID 686970, 2013;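 also: NT is the 2HG producing partner of a matched IDH1 knockdown line; nearly all actives have a fitted effect of over 55% in size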
#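 Viability of the 2HG-overproducing fibrosarcoma line after 48 hours of compound exposure at 37 degrees C was determined by luminescence with CellTiter-Glo, and concentration-effect curves were then fitted and categorized.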
# Giardia killer – Small Molecules that selectively kill Giardia lamblia: qHTS; 0.15% of 340,000 active; Giardia lamblia trophozoite viability; activity change, % at 7.66 µM, hits read low; AID 540267, 2011; in the data active = activity change below about -80%; inconclusive = between about -30% and that limit;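 also: parasites exposed to compound for two days anaerobically before the ATP read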
#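 Luminescence from cellular ATP indicates surviving trophozoites (100 cells/well) following 48 hrs anaerobic compound treatment at 37 deg C; signal develops 15-30 min at room temperature.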
# HT1080 IDH1KD tx – qHTS for induction of synthetic lethality in tumor cells producing 2HG: qHTS for the HT-1080-IDH1KD cell line; HT-1080 IDH1 knockdown viability, ATP luminescence, 48 h; Potency, µM (doses to about 46.1 µM), actives largely listed as cytotoxic; 2% of 360,000 active; AID 686971, 2013
#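 After a 2 h attachment period, IDH1KD HT-1080 cells took pin-transferred compound for 48 h at 37 °C; ATP-based luminescence after 10 min room-temperature reagent incubation reported viability.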
# A number is an active result; . = inactive; ? = inconclusive; / = no result shown; [ ] = another dose, or the depositor's remark. Sampled rows, rich in hits. Any-hit rate of the full collection: about 6.5%. Unless noted, calls follow the shape of the dose curve; as a rule, active = well fitted curve in the direction sought with a large enough effect; inconclusive = small, poorly fitted or top-dose-only effect, or another doubt; inactive = no such curve, though single readings can be large; an effect the other way counts as inactive or inconclusive.
SMILES,TGFb SMAD3 inh,HepG2 viability,IL-1B inflam inh,HT1080NT lethal,Giardia killer,HT1080 IDH1KD tx
CCc1ccc(-n2c(SCc3nc(-c4cc(OC)ccc4OC)no3)nnc2-c2ccccc2)cc1,?,.,/,/,/,/
COc1ccc(/C=C/CN2CCC(C(=O)NC(c3ccc(F)cc3)c3ccc4ccccc4n3)CC2)cc1 (configuration not stated),?,.,?,16.4µM,/,10.3µM
CC(=O)Nc1ccc(S(=O)(=O)NCC(=O)NNC(=O)COc2ccccc2Cl)cc1,.,.,.,.,.,.
O=C(CSc1nc(-c2ccc(F)cc2)nc2c1Cc1ccccc1O2)Nc1cccc(C(=O)O)c1,.,.,.,.,?,.
NC(=O)N/N=C/c1c(Sc2nnnn2-c2ccccc2)nc2ccccn2c1=O,?,.,-67.9,.,.,.
COc1ccccc1C1CCN(Cc2ccc3ccccc3c2)CC1,?,.,-61,?,.,23µM
CCOC(=O)C1(C)CCN1C(=O)c1cccc2ccccc12 (configuration not stated),.,.,.,.,/,.
O=C(CCNC(=O)c1ccccc1Cl)OCC(=O)c1ccccc1,.,.,.,.,.,.
Cc1ccc(C)c2[nH]c(=O)c(CN(CC3CCCO3)C(=S)NCc3ccco3)cc12 (configuration not stated),.,.,-76.6,.,.,?
Cc1cccc(-c2nc(NCCCN(C)C)c3ccccc3n2)c1,.,.,-86,?,.,?
O=C(CCCl)Nc1nnc(SCC(=O)NC2CCCC2)s1,?,.,-88,15µM,.,29µM
COc1ccc(C(C)=O)cc1CON=C1CSCc2ccccc21,.,.,.,.,/,.
OC(COc1cccc2ccccc12)CN1CCN(c2ccccc2)CC1 (configuration not stated),.,.,.,.,.,.
C(=C\c1ccccc1)/CSc1nnc(-c2ccccn2)n1Cc1ccco1,?,.,.,5.8µM,.,4.1µM
S=c1nc[nH]c2c1ncn2C1CCCO1 (configuration not stated),.,.,.,4.61µM,.,8.2µM
O=C(CCl)Nc1c2c(nn1-c1ccccc1)CSC2,?,.,-96.5,?,.,?
Cc1cc(Nc2ccc(Br)cc2)nc(C)n1,.,.,/,/,/,/
O=C(C1CCCN(c2ncnc3c2nc2n3CCCCC2)C1)N1CCN(c2ccccc2)CC1 (configuration not stated),.,.,.,.,.,.
Cc1ccccc1CSCCNC(=O)CN(c1ccc2c(c1)OCO2)S(C)(=O)=O,.,.,.,?,.,.
COc1ccc2oc(C(=O)OCC(=O)Nc3ccc(C(=O)N(C)C)cc3)c(C)c2c1,.,.,.,.,.,.
CC(C)Nc1nc(-c2ccccc2)nc(-n2ccnc2)n1,.,.,?,.,.,.
O=C1/C(=C/c2ccccc2)CCc2ccc(Cl)nc21,20µM,.,-105.3,?,.,18.4µM
O=C(O)CCSc1nnc(COc2ccc(Cl)cc2)n1-c1ccccc1,.,.,.,.,.,.
Cc1ccc(Nc2nc(N)c([N+](=O)[O-])c(NCCO)n2)cc1C,?,.,.,.,.,.
COc1cc(/C=C/C(=O)c2ccc(NS(=O)(=O)c3ccc(C)cc3)cc2)ccc1OC(F)F,.,.,-93,?,.,?
SMILES,TGFb SMAD3 inh,HepG2 viability,IL-1B inflam inh,HT1080NT lethal,Giardia killer,HT1080 IDH1KD tx
CN(C)CCOc1ccc(-c2c(-c3ccsc3)sc3ccccc23)cc1,?,.,-60,?,.,?
CC(C)(C)c1ccc(OCCC(=O)OCC(=O)NC2CCCCC2)cc1,.,.,.,.,.,.
COc1c(C=O)c2c(c(OC)c1OC)-c1ccc(OC)c(=O)cc1C(NC(C)=O)CC2 (configuration not stated),?,.,.,0.0052µM,.,?
COc1cc(CN(C)C(C)C(=O)Nc2ccc([N+](=O)[O-])cc2Cl)ccc1OC(F)F (configuration not stated),.,.,.,.,.,.
COc1ccc2c(c1)[C@H]1[C@H](CO2)[C@H](c2ccccc2)[C@]2(C)C(=O)Nc3ccc(F)cc3C(=O)N12,.,.,-57,?,.,?
CCN(CC)CCNC(=O)CCc1c(C)nc2c(c(C)nn2-c2ccc(C)c(C)c2)c1C,?,.,.,?,.,26µM
COc1ccc(C(=O)OCC(=O)NC(=O)NC2CCCC2)cc1[N+](=O)[O-],.,.,.,.,.,.
CC(C)c1ccc(NC(=O)CSc2nc(=O)n(CCN3CCOCC3)c3c2CCC3)cc1,.,.,.,.,.,.
CCOC(=O)C1CCCN(C(=O)c2ccc3oc(Cc4ccccc4)nc3c2)C1 (configuration not stated),.,.,.,.,.,.
S=c1nc(-c2ccccc2Br)[nH][nH]1,.,.,.,7.08µM,.,10µM
O=c1cc(N2CCCCC2)c(-c2ccccc2)nn1Cc1c(Cl)cccc1Cl,10µM,17.8µM,-66.9,18.4µM,.,16.4µM
CCC(C)NCCCCOc1ccc(Cl)cc1C (configuration not stated),.,.,?,?,.,?
NC(Cc1ccc(O)c([N+](=O)[O-])c1)C(=O)O (configuration not stated),.,.,.,.,.,.
Cc1ccc(C2=NNC(=O)C(c3ccc(Cl)cc3)C2)cc1 (configuration not stated),.,.,.,.,.,.
O=C1CCC(C(=O)N2CCN(c3ccccc3)CC2)CN1Cc1ccc(Cl)cc1 (configuration not stated),.,.,.,.,/,.
COc1ccc(N2C(=O)C(C)C(Cc3ccc(C)cc3)C2=O)cc1 (configuration not stated),.,.,.,.,.,.
COC(=O)/C=C/c1ccc2c(c1)OCO2,.,.,.,.,.,.
COc1cc(NS(=O)(=O)c2ccc(N)cc2)nc(OC)n1,.,.,.,.,.,.
COc1ccc(CN2CCN(CCCc3ccccc3)C(CCO)C2)cc1OC (configuration not stated),.,.,.,.,.,.
C/C(=C\c1ccccc1)C(=O)c1c(C)cc(C)[nH]c1=O,.,.,.,.,.,.
